Measurements as given in PMC5540273 (PLoS ONE, 2017).

Columns and labels:
Conditions in all cases: concentration: 1 μM,replicates: in singlicate; n = 1
FYN = system: FYN
GAK = system: GAK
GCN2(Kin.Dom.2,S808G) = system: T1, GCN2(Kin.Dom.2,S808G)
T1 construct: gene EIF2AK4

GRK1 = system: GRK1
GRK2 = system: T2, GRK2
T2 construct: gene ADRBK1

GRK3 = system: T3, GRK3
T3 construct: gene ADRBK2

GRK4 = system: GRK4
GRK7 = system: GRK7
GSK3A = system: GSK3A
GSK3B = system: GSK3B
HASPIN = system: T4, HASPIN
T4 construct: gene GSG2

HCK = system: HCK
HIPK1 = system: HIPK1
HIPK2 = system: HIPK2
HIPK3 = system: HIPK3
HIPK4 = system: HIPK4
HPK1 = system: HPK1
HUNK = system: HUNK
ICK = system: ICK
IGF1R = system: IGF1R
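Note: KINOMEscan kinase panel screen.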

Compound	%Inh (FYN) [%]	%Inh (GAK) [%]	%Inh (GCN2(Kin.Dom.2,S808G)) [%]	%Inh (GRK1) [%]	%Inh (GRK2) [%]	%Inh (GRK3) [%]	%Inh (GRK4) [%]	%Inh (GRK7) [%]	%Inh (GSK3A) [%]	%Inh (GSK3B) [%]	%Inh (HASPIN) [%]	%Inh (HCK) [%]	%Inh (HIPK1) [%]	%Inh (HIPK2) [%]	%Inh (HIPK3) [%]	%Inh (HIPK4) [%]	%Inh (HPK1) [%]	%Inh (HUNK) [%]	%Inh (ICK) [%]	%Inh (IGF1R) [%]
c1ccc(Oc2ccc(Nc3ccnc4ccc(-c5ccccn5)cc34)cc2)cc1 [GW407034]	62	17	1	0	0	46	16	0	7	9	0	71	0	0	0	0	25	0	16	5
Cn1cc(-c2cccc3c(N)c(C(N)=O)nnc23)cn1	1	36	16	23	7	0	40	36	7	20	96.5	13	68	62	67	18	0	0	24	0
COc1cc2nccc(Nc3ccc(Oc4ccccc4)cc3)c2cc1OC.Cl [GI261656]	86	0	5	0	0	24	0	0	6	13	29	97.6	0	0	11	0	2	9	0	0
CCn1c(-c2nonc2N)nc2cncc(CNC3CCNCC3)c21.Cl [SB-747651]	43	19	6	5	0	59	0	0	37	24	73	0	0	0	48	0	35	0	16	13
O=C(Nc1ccccc1)c1cccc(Oc2ccc3nccn3n2)c1	1	8	0	0	0	26	0	0	0	0	15	15	0	0	0	32	0	0	63	0
Cl.Nc1n[nH]c2cc(-c3ccccn3)ccc12 [GSK2189892]	0	0	0	0	0	0	0	0	4	0	38	0	2	0	5	0	38	0	0	5
CN(c1cccc(CNc2nc(Nc3ccc4c(c3)CC(=O)N4)ncc2C(F)(F)F)c1)S(C)(=O)=O	0	33	10	25	0	0	19	0	35	0	0	0	39	11	0	14	19	0	0	34
C[C@@H]1CNc2c(sc3ccc4nc(-c5ccncc5)ccc4c23)C(=O)N1	0	13	0	34	18	0	2	29	0	3	70	21	37	3	4	0	0	7	0	0
